D2 ag-1: HTS Assay for Allosteric Agonists of the Human D2 Dopamine Receptor: Primary Screen for Agonists | activation, % at 2 µM | D(2) dopamine receptor (Homo sapiens), P14416 | 0.53% of 340,000 active | HEK293 T-REx D2 cells, calcium flux agonist mode;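 active = activation over 3 SD above normal in the single-dose calcium agonist read, cut at about 30% in these data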; also: 0% is about no effect
Target sequence (P14416 whole entry, looked up): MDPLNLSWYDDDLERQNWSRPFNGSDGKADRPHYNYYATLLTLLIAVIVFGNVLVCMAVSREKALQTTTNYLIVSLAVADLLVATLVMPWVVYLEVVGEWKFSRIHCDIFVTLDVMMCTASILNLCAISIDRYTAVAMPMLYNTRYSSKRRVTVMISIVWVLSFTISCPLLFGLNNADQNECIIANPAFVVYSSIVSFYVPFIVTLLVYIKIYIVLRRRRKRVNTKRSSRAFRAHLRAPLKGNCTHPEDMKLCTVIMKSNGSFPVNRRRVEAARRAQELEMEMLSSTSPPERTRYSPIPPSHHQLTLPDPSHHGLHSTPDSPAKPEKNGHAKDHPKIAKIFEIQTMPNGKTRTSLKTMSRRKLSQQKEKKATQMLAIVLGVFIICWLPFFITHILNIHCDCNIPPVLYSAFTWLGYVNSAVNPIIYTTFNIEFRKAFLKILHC
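Agonism scored from kinetic calcium signal (1 read/sec, 180 s) following compound pin transfer, after a 10 s baseline. Cells: HEK293 Trex line expressing inducible D2 receptor coupled to calcium, dye-loaded after overnight culture at 30 C.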
D2 PAM-1: Beta-Arrestin HTS for Positive Allosteric Modulators of the Human D2 Dopamine Receptor: Potentiators. D(2) dopamine receptor (Homo sapiens), P14416. DiscoveRx D2 beta-arrestin cells, luminescence, 90 min; 100% = 57 uM dopamine signal. potentiation, % (test concentration not listed). 0.23% of 360,000 active. AID 624464, 2012; in the data active = potentiation above about 50%; inconclusive = mostly about 30% to 49%
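PathHunter beta-arrestin assay in DiscoveRx D2 cells. Compounds were added with an EC20 of dopamine (50 nM final) for 90 min at 37 deg C. Luminescence was read 1 h after detection reagent, with 57 uM dopamine as the EC100 control.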
D2 PAM-2: HTS Assay for Positive Allosteric Modulators of the Human D2 Dopamine Receptor: Primary Screen for Potentiators | D(2) dopamine receptor (Homo sapiens), P14416 | HEK293 T-REx D2, calcium flux, EC20 dopamine potentiation | potentiation, % at 10 µM | 0.34% of 340,000 active | AID 485347, 2010;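 active = potentiation over 3 SD above the plate norm, cut at about 30% in these data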; also: 0% is about no effect
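Potentiation of an EC20 dopamine calcium response measured kinetically over 180 s, after a preceding 180 s compound-only read flagging agonists. Cells: inducible Hek293 Trex D2 line, 4000/well, cultured overnight at 30 C before dye loading.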
D2 antagonist: HTS Assay for Allosteric Antagonists of the Human D2 Dopamine Receptor: Primary Screen for Antagonists; HEK293 TREx D2 cells, calcium flux, dopamine EC80; AID 485344, 2010; inhibition, % at 10 µM; 2% of 340,000 active; in the data active = inhibition above about 30%; inactive = below that, where a call was filed; also: 0% is about no effect
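Tetracycline-induced HEK293 T-REx cells expressing D2 force-coupled to calcium signalling were dye-loaded, exposed to compound for 180 s, then challenged with an EC80 of dopamine; calcium flux was followed kinetically for a further 180 s.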
D2 ag-2: Beta-Arrestin HTS for Positive Allosteric Modulators of the Human D2 Dopamine Receptor: Agonists; D(2) dopamine receptor (Homo sapiens), P14416; activation, % (concentration not given with the values); AID 624465, 2012; 0.084% of 360,000 active; DiscoveRx PathHunter D2 beta-arrestin, luminescence, 90 min; 100% = 57 uM dopamine signal; in the data active = activation above about 40%; inconclusive = between about 15% and that limit
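DiscoveRx PathHunter D2 beta-arrestin cells (2,100/well) attached overnight, then compound-stimulated 90 min at 37 C in HBSS/10 mM HEPES/0.1% Tween-20 buffer; beta-galactosidase complementation read by luminescence after 1 h at ambient temperature. Dopamine 57 uM final (EC100) as control.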
* hit, by the source's call; ? = inconclusive; . = no result given. Sampled rows, rich in hits. Any-hit rate of the full collection: about 2.4%.

SMILES	D2 ag-1	D2 PAM-1	D2 PAM-2	D2 antagonist	D2 ag-2
Cc1ccc(C)c(S(=O)(=O)N2CCN(c3ncccn3)CC2)c1	.	-6	4	.	3
COc1ccc(-c2nnc(SCC(=O)Nc3cccc(Cl)c3C)nc2-c2ccc(OC)cc2)cc1	0	.	2	.	.
O=C(NCCN1C(=O)S/C(=C\c2ccccc2)C1=O)C1CCN(S(=O)(=O)c2cccs2)CC1	1	-9	-11	33*	-2
O=c1c2c(nc3cc(-c4ccc(Br)cc4)[nH]n13)CCCC2	11	-13	-27	54*	-2
Cc1ccc(-c2nc(CSCC(=O)N3CCN(c4ccccn4)CC3)c(C)o2)cc1	37*	-2	-14	-7	0
O=c1[nH]c(Nc2ccc3c(c2)OCCO3)nnc1Cc1ccc(Cl)cc1	0	-4	2	33*	-1
COC(=O)c1cc(C(=O)OC)cc(-n2c(C)cc(C(=O)COC(=O)CNS(=O)(=O)c3ccc(C)cc3)c2C)c1	-1	-2	-18	60*	-1
CC(C)OC(=O)c1cccnc1N1CCN(c2ccc(F)cc2)CC1	-2	-10	2	33*	-3
CSc1ccccc1NC(=O)CN(C)C(=O)c1ccc(NC(=O)c2cccs2)cc1	-1	6	7	1	2
CCN(CC)CCNC(=O)CCc1c(C)nc2c(c(C)nn2-c2ccc(C)c(C)c2)c1C	1	-10	-1	19	-4
O=C(COC(=O)/C=C/c1cccs1)Nc1ccc(F)cc1	0	-6	11	6	-1
COc1ccccc1NS(=O)(=O)c1ccc(C)c(NC(=O)c2c(C)noc2C)c1	0	-1	-1	-26	-2
O=C1CCN(CCc2ccccc2)CCN1[C@H](COc1ccccc1)c1ccccc1	-1	-60	-12	-6	4
CCOC(=O)c1c(C)[nH]c(C)c1S(=O)(=O)NCC1CCN(Cc2cccc(F)c2)CC1	1	-22	-30	74*	-1
COC(=O)c1c(NC(=O)C(=O)NCC2CCCO2)sc2c1CC(C)(C)OC2 (stereo unspecified)	0	-27	-13	36*	-1
O=C(NCCc1ccccc1)c1cc2sccc2n1Cc1ccc(F)cc1	4	.	-7	.	.
CSc1ccc(/C=C(\C(=O)O)c2ccc(S(=O)(=O)N3CCCC3)s2)cc1	0	0	4	36*	9
CC1(C(=O)NCC2CCOCC2)Cc2c(-c3cccc(C(F)(F)F)c3)ccnc2O1 (stereo unspecified)	.	-4	.	.	-3
Cc1ccccc1-c1noc(N)c1C#N	0	76*	-8	13	13
O=c1oc(-c2ccc(F)cc2)nc2ccsc12	0	-19	-4	0	-3
COC(=O)c1ccccc1NS(=O)(=O)c1ccc(F)cc1	0	-10	44*	32*	-4
CC(=O)N(C)c1ccc(NC(=O)Nc2ccc(C)c(C)c2)cc1	0	3	-8	-6	0
CCn1nnnc1SCC(=O)N1CCCCC1	0	-1	2	-2	-3
N/C(Cc1ccc(Cl)cc1Cl)=N\OC(=O)c1cccs1	-1	119*	-1	-25	14
C=CCc1ccc(OCC(O)CN2CCc3ccccc3C2)c(OC)c1 (stereo unspecified)	0	-28	-13	47*	-3
SMILES	D2 ag-1	D2 PAM-1	D2 PAM-2	D2 antagonist	D2 ag-2
O=C(CCc1ccc(Oc2cc([N+](=O)[O-])cc([N+](=O)[O-])c2)cc1)N1CCCCCC1	-1	75*	-5	37*	?
COc1ccc(OC)c(-n2c(SCC(=O)Nc3cccc(S(N)(=O)=O)c3)nc3ccccc3c2=O)c1	1	4	-4	-5	1
O=C(N/N=C/c1cccc(O)c1)N/N=C/c1cccc(O)c1	2	3	-4	24	2
COCCn1nnnc1C(c1ccc(O)c(OC)c1)N1CCc2ccccc2C1 (stereo unspecified)	1	-1	-18	44*	2
C/C(=N\NC(=O)c1ccccc1F)c1ccc2c(c1)Nc1ccccc1S2	0	87*	-3	-4	?
COc1cc(C#N)ccc1OCC(=O)N1CCc2ccccc2C1	-1	-6	38*	2	-6
COc1ccc(C(CNC(=O)COc2ccccc2C)N2CCCCC2)cc1 (stereo unspecified)	0	-30	-25	14	-3
Cc1ccc2c(Cl)c(C(=O)Nc3ccc4c(c3)OCO4)sc2c1	1	-2	3	34*	1
Cc1ncc(CN2CCC(CO)(CCc3ccccc3)CC2)s1	1	-23	-38	81*	-3
CC1CCC/C(=N/Nc2nc3ccccc3s2)C1 (stereo unspecified)	-1	-8	5	-3	-12
N#C/C(=C\C=C\c1ccccc1)C(=O)NCc1ccco1	-1	5	-5	37*	-2
CSc1oc(-c2ccccc2)nc1S(=O)(=O)c1ccc(C)cc1	2	-3	1	34*	-4
Cc1ccc(NC(=O)N2CCCc3ccccc32)cc1C	-1	-14	-11	0	-12
Cc1ncc([N+](=O)[O-])n1Cc1cccc2ccccc12	-2	-4	8	9	-1
CCN(CC)CCOC(=O)c1ccc(NC(=O)CSc2nnc(-c3cccs3)n2CC)cc1	.	74*	.	.	13
O=C(NCc1cccc(F)c1)C1=Cc2cc(Br)ccc2OC1	0	.	-4	.	.
COc1ccc(OC)c(S(=O)(=O)N2CCN(CC(O)COc3ccc(C#N)cc3)CC2)c1 (stereo unspecified)	0	-6	10	-16	-2
Cc1ccc(C2CC(C(F)(F)F)n3ncc(C(=O)NCc4ccco4)c3N2)cc1 (stereo unspecified)	0	-9	4	37*	-3
CC[C@]12c3[nH]c4cc(CCC(=O)N(C)C)ccc4c3CCN1C(=O)[C@@H](CC(=O)NCCCn1ccnc1)C[C@@H]2C(=O)N1CCN(C(=O)c2ccco2)CC1	.	-5	.	.	-2
CCOc1cccc(-c2nc3ccccc3c(=O)o2)c1	0	.	0	.	.
O=C1CCCN1c1ncc(S(=O)(=O)c2ccc([N+](=O)[O-])cc2)s1	1	54*	5	-12	?
C=CCc1ccc(OCC(O)CN2CCC(Cc3ccccc3)CC2)c(OC)c1 (stereo unspecified)	26	-8	-23	41*	1
